# Pf growth 48h – Primary qHTS for delayed death inhibitors of the malarial parasite plastid, 48 hour incubation | P. falciparum luciferase growth in erythrocytes, 48 h | Potency, µM (highest dose often 28.7 µM), for the others: at the highest dose activity change, negative = inhibition, usual class: inhibitors | 310,000 compounds, 5.9% hits | AID 504832, 2011; further: potency means the concentration at half of the fitted maximal effect
#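 Luciferase-expressing parasites in RBCs, 2% Hct / 0.1% parasitemia final; RPMI 1640 + 0.5% Albumax; 37 C, 5% CO2, one generation; luminescence read-out, lower signal = inhibition.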
# HCV inhibitor – qHTS Assay for Inhibitors of Hepatitis C Virus (HCV); Huh7.5.1 HCVcc-Cre infection, luciferase reporter, 44 h; Potency, µM (titrated, usually from 41.8 µM), without a hit: at the highest dose activity change, negative = inhibition, hits mostly inhibitors; 340,000 compounds, 3.4% hits; AID 651820, 2012; further: potency means the concentration at half of the fitted maximal effect
#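 Luciferase read-out (15 sec integration) after a 15 min room-temperature substrate step quantifies HCVcc-Cre infection. Cells, 1,000 per well, had compound added 4 h post-plating, then virus at ~0.5 moi, and were cultured 44 h.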
# Pf growth 96h – Primary qHTS for delayed death inhibitors of the malarial parasite plastid, 96 hour incubation; 320,000 compounds, 6.9% hits; P. falciparum luciferase reporter growth, 96 h; Potency, µM (doses to about 28.7 µM), for inactives: top-dose activity change, negative = inhibition, hits mostly inhibitors; further: potency means the concentration at half of the fitted maximal effect
#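 Luminescence readout: decreased luciferase signal marks inhibited growth of reporter-expressing P. falciparum in infected red cells (2% hematocrit, 0.05% parasitemia final), exposed to compound two generations (96 h, 37 C, 5% CO2).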
# HCMV antiviral – qHTS Assay for inhibitors of the human cytomegalovirus (HCMV) | AID 1259415, 2018 | HFF cells, HCMV-luciferase reporter, 72 h; active compounds read low | activity change, negative = inhibition, % at 57.5 µM | 410,000 compounds, 4.5% hits; in the data active means activity change below about -60%; inconclusive means no clear call, values can overlap the other calls; inactive means above about -39%
#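 Human foreskin fibroblasts infected with luciferase-reporter HCMV at MOI 1 PFU/cell, compounds at two doses. Luciferase measured 72 h post infection; normalized to buffer-only basal and Salinomycin (10uM) controls.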
# Numbers without * were called inactive; ? = inconclusive; · = no result shown; [ ] = dose if it differs, or a comment. In the library only some 13% were active in any assay of this set; here they are far more common. Unless noted, the call rests on the fitted dose curve; in most records, active means well fitted inhibition curve with a large enough effect; inconclusive means small, poorly fitted or top-dose-only effect, or another doubt; inactive means no such curve, though single readings can be large or run the other way. On the % scale 0 is the no-effect control and ±100 the full control effect.
SMILES,Pf growth 48h,HCV inhibitor,Pf growth 96h,HCMV antiviral
CCOC(=O)Cn1c(=NC(=O)CC)sc2c(C)cc(C)cc21,?,-22%,-5%,-1
Cc1ccc(-n2nnnc2SCC(=O)NCC2(N3CCCCC3)CCCCC2)c(C)c1,10µM*,-18%,7.4µM*,7
Cc1ccc(CN2CCN(C3CCN(C(=O)Nc4ccc(C)cc4Cl)CC3)C(=O)C2=O)cc1,·,·,·,2
COc1ccc(N(C(=O)C2COc3ccccc3O2)C(C(=O)NC2CCCCC2)c2ccccc2)cc1OC (stereo unspecified),7.4µM*,?,?,-63*
COc1ccc(Cn2c(=S)[nH]c3cc(C(=O)N4CCN(c5ccccc5)CC4)ccc3c2=O)cc1,10%,-5%,?,15
CCOC(=O)c1cc(OC(=O)c2ccccc2F)n(-c2ccccc2)n1,·,·,·,11
CN(C)CC/C=C1/c2cc(F)ccc2Sc2ccc(Cl)cc21,·,?,·,-8
CCS(=O)(=O)N1CCC(C(=O)NCCc2ccccc2)CC1,27%,12%,1.5µM*,-13
COC(=O)c1cc(=O)n(Cc2ccco2)c(=Nc2ccc(F)c(Cl)c2)s1,·,?,-8%,-29
O=C1c2ccccc2C(=O)N1c1nc(-c2cccs2)cs1,50%,-2%,15µM*,79
COc1cc(C)ccc1NC(=O)Cc1csc(NC(=O)Nc2ccccc2OC)n1,?,8.9µM*,?,-10
COc1ccc(-c2onc(C)c2-c2cnn(-c3ccccc3)c2)c(O)c1,12µM*,?,4%,-8
Cc1ccccc1OCCC(=O)N(CC(C)C)c1c(N)n(Cc2ccccc2)c(=O)[nH]c1=O,12µM*,-4%,?,?
CCn1cc(C(=O)NCC(C)C)c(=O)c2cc(F)c(N3CCN(C(=O)c4ccco4)CC3)cc21,4.1µM*,?,22%,6
CCC(=O)NC(c1ccc(C)cc1)c1cc([N+](=O)[O-])c2cccnc2c1O (stereo unspecified),?,?,20%,-97*
CCOC(=O)c1cc2[nH]c3ccccc3c2[n+](-c2ccc([N+](=O)[O-])cc2)c1C,2.6µM*,-9%,?,-13
COc1ccccc1Nc1nc(N)nc(CSC(=S)N2CC(C)CC(C)C2)n1 (stereo unspecified),?,?,10µM*,-22
O=C1NC[C@@H](CCCCN2C[C@H](Cc3ccccc3)N(Cc3ccccc3)C(=O)C2=O)N(CCc2ccccc2)C1=O,·,·,·,-14
CS(=O)(=O)Nc1cccc(Nc2nccc3[nH]c(-c4cccc(C(F)(F)F)c4)cc23)c1,·,·,·,-7
CCCS(=O)(=O)c1cnc(C2COc3ccccc3O2)nc1N (stereo unspecified),22%,5%,111%,-88*
COc1cccc(N2CCN(C(=O)Cn3cnc4onc(-c5ccc(F)cc5)c4c3=O)CC2)c1,·,·,·,-27
CCN(CC)P(=O)(Nc1cccc(C(F)(F)F)c1)c1ccc(N(C)C)cc1NC(=O)c1ccco1 (stereo unspecified),2.1µM*,?,1.9µM*,?
CN1/C(=C\C(=O)C[n+]2cccc(C(N)=O)c2)C(C)(C)c2ccccc21,?,7%,?,-33
COc1ccc2c(c1)[N+](C)(C)C(C)(C)C=C2C,?,4%,?,-11
COc1cc(C(Nc2ccccn2)c2c(NC(=O)c3ccco3)sc(C)c2C)cc(OC)c1OC (stereo unspecified),5.2µM*,2%,8.3µM*,63
SMILES,Pf growth 48h,HCV inhibitor,Pf growth 96h,HCMV antiviral
O=C(c1ccc2c(c1)N(Cc1cccc(Cl)c1)C(=O)c1ccccc1S2(=O)=O)N1CCN(c2ccccn2)CC1,?,14µM*,26%,-84*
C#CCOCCOCCOCCNc1nc(N2CCOCC2)nc(N2CCN(C(=O)[C@H](Cc3ccc(O)cc3)n3cc([C@@H](N)C(C)CC)nn3)CC2)n1 (stereo partly specified),?,2%,9.3µM*,1
Cc1cccc(N2CCN(S(=O)(=O)c3ccc4oc(=O)c5ncn(C)c5c4c3)CC2)c1C,·,·,·,-5
CC1CN(C(=O)c2ccc(C(=O)c3ccccc3)cc2)CC(C)O1 (stereo unspecified),13%,-7%,?,20
COc1ccc(NC(=O)C2CCN(S(=O)(=O)c3cn(C)cn3)CC2)cc1Cl,·,·,·,-5
CCOC(=O)C1(CC2CCCCO2)CCN(C(=O)Nc2ccccc2CC)CC1 (stereo unspecified),0%,9%,35%,-65*
COc1ccccc1NC(=O)CN1C(=O)CC(c2ccc(C)c(C)c2)=Nc2ccccc21,·,·,·,-5
Cc1cc(C)cc(OCc2cc(=O)n3cc(C)sc3n2)c1,·,·,·,-6
COC(=O)c1sccc1S(=O)(=O)N1CCN(c2ccccc2)CC1,·,·,·,12
Cc1nc2c(-c3ccc(F)cc3)c(C)nn2c(C)c1CCC(=O)NCc1cccc(Cl)c1,·,·,·,2
COc1ccc(S(=O)(=O)N2CCCCC2)cc1NC(=O)CN(C)C1CCCCC1,?,11µM*,?,-38
CC(=O)c1cccc(Nc2nccc3c2cc(-c2cccc(C(F)(F)F)c2)n3C)c1,·,·,·,-31
CNS(=O)(=O)c1cc(-c2nnc(Nc3ccc(CC(N)=O)cc3)c3ccccc23)ccc1C,7.4µM*,11%,30%,-19
Cc1ccccc1-c1nc(CS(=O)(=O)CC(=O)NCCCN2CC(C)CC(C)C2)c(C)o1 (stereo unspecified),?,?,75%,3
CCc1cccc(NC(=O)CN(C)S(=O)(=O)c2ccc3c(c2)n(C)c(=O)c(=O)n3C)c1,·,·,·,-1
CCc1ccc(-n2c(=O)c3sc4ccccc4c3n(CC(=O)N3CCCC3)c2=O)cc1,·,·,·,-8
COc1ccc(Cn2c(SCc3ccccc3C)nc3cc(OC)c(OC)cc3c2=N)cc1,5.9µM*,·,1.7µM*,28
COc1ccc(CCn2c(-c3ccc(F)cc3)nc3c(c(=O)c4ccccc4n3C)c2=O)cc1OC,-26%,3%,?,-16
Cc1ccc(N(C(=O)Cc2c[nH]c3ccccc23)C(C(=O)NC2CCCCC2)c2ccco2)cc1 (stereo unspecified),10µM*,?,?,?
CC(C)Oc1ccc(CNC(=O)Cn2nc(N3CCN(c4ccccc4)CC3)ccc2=O)cc1,·,·,·,7
Cc1cc(C)c2c(c1)/C(=C/C(=O)c1ccc(Br)s1)C(=O)N2,·,11µM*,?,-103*
Cc1ccc(S(=O)(=O)Nc2cccc(-c3cn4cccc(C)c4n3)c2)cc1,·,·,·,-14
CN(C)S(=O)(=O)c1cccc(N=C2SCCN2Cc2ccccc2)c1,?,10µM*,?,-6
Oc1c(C(c2ccccc2F)N2CCN(Cc3ccccc3)CC2)sc2nc(-c3ccco3)nn12 (stereo unspecified),·,·,·,10
Cc1ccc(S(=O)(=O)Nc2ccc3c(c2)C(=O)N([C@H](C)CO)C[C@H](C)[C@@H](CN(C)C(=O)NC2CCCCC2)OCCCC[C@@H](C)O3)cc1,·,·,·,-63*
CCN(CC)S(=O)(=O)c1ccc2c(c1)N(CC(=O)Nc1cccc(C)c1C)C(=O)C1CCCN21 (stereo unspecified),·,·,·,3
Cc1sc2ncnc(NCC(O)c3ccccc3)c2c1C (stereo unspecified),-17%,11µM*,4%,-74*

# Assay outcomes as filed in PubChem.
